PI5P4Ka inh = inhibitors of human PI5P4K alpha; P48426; PI5P4Kalpha enzyme, ADP-Glo luminescence, 60 min; hits give low values; max response, %; 1.2% of 330,000 active; AID 652105; active = max response of -50% or lower; inconclusive = between -30% and -50%; inactive = -30% or higher; note: value at the top dose of about 77 µM; % is set by controls: 0 for no effect and ±100 for the full control effect
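Compounds were pin-transferred onto PI5P4Kalpha and substrate in HEPES pH 7.4 buffer with EGTA, CHAPS and 5% DMSO. ATP (5 microM final) started the reaction, which ran 60 minutes at room temperature before ADP-Glo detection.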
BAZ2B block = BAZ2B (human) inhibition; Q9UIF8; AlphaScreen BAZ2B-H3K14Ac peptide displacement; Potency, µM (top dose mostly 114 µM), for inactives: at the highest dose activity change, negative = inhibition, hits mostly inhibitors; 4.4% of 360,000 active; AID 504333; note: potency is the fitted concentration of half-maximal effect; % is set by controls: 0 for no effect and ±100 for the full control effect; nearly all actives have a fitted effect of over 60% in size
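BAZ2B 50 nM plus b-H3(5-23)K14Ac 50 nM, PBS pH 7.4/0.01% Tween-20, 30 min RT; compound added (max 110 uM), 30 min RT; streptavidin donor/Ni-chelate acceptor beads 10 ug/mL final, 20 min dark; AlphaScreen read.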
HP1b binding inh = HP1-beta chromodomain-methylated histone interaction inhibition; P83916; AlphaScreen HP1-beta / biotin-H3K9me3 peptide binding; Potency, µM (doses to about 114 µM), for the others: at the highest dose activity change, negative = inhibition, most hits filed as inhibitors; 0.56% of 390,000 active; AID 540317; note: potency is the fitted concentration of half-maximal effect; nearly all actives have a fitted effect of over 70% in size
Target sequence (P83916 whole entry, looked up): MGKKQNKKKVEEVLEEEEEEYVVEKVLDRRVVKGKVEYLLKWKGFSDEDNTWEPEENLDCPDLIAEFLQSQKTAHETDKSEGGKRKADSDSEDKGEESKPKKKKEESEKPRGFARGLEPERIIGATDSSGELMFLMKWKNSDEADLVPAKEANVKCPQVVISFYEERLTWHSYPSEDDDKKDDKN
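HP1-beta protein (50 nM final) preincubated 30 min at room temperature with biotinylated H3(1-18)K9me3 peptide (50 nM) in PBS pH 7.4, 0.01% Tween-20, then compound added for 30 min. AlphaScreen streptavidin donor/nickel chelate acceptor beads (10 ug/mL final), 30 min dark, luminescence read.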
JMJD2A Tudor = blocks the human JMJD2A Tudor domain. O75164. Potency, µM (doses to about 114 µM), for inactives: at the top dose activity change, negative = inhibition, most hits filed as inhibitors. 4.4% of 390,000 active. AlphaScreen JMJD2A-Tudor / H3K4me3 peptide binding; note: potency is the fitted concentration of half-maximal effect; % is set by controls: 0 for no effect and ±100 for the full control effect; nearly all actives have a fitted effect of over 50% in size
G9a block = inhibitors of human histone lysine methyltransferase G9a | AID 504332 | Potency, µM (top dose mostly 102 µM), for the others: top-dose activity, negative = inhibition, most hits filed as inhibitors | Q96KQ7 | 8.8% of 350,000 active | G9a H3K9 monomethylation, AlphaScreen, 2 h; note: potency is the fitted concentration of half-maximal effect; % is set by controls: 0 for no effect and ±100 for the full control effect; nearly all actives have a fitted effect of over 75% in size
Target sequence (Q96KQ7 913-1193 limits assumed): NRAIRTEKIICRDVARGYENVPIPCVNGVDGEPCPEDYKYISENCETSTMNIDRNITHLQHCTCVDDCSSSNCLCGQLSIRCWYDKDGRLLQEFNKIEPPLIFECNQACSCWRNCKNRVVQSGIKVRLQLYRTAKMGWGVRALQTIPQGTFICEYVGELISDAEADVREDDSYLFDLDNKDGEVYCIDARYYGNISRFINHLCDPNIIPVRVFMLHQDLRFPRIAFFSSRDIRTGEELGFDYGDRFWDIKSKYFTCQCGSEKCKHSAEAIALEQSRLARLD
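Compounds were preincubated with 20 nM G9a for 15 min, after which biotinylated H3K9 peptide (500 nM) and SAM (20 uM) started a 2 h room-temperature reaction. Monomethylated product was quantified by antibody-based AlphaScreen chemiluminescence.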
PLK1 PBD block = inhibitors of human PLK1 polo-box domain binding; Plk1 PBD binding of FITC phosphopeptide, fluorescence polarization; 2.8% of 360,000 active; Potency, µM, without a hit: max response, negative = inhibition, actives largely listed as inhibitors; AID 720504; note: potency is the fitted concentration of half-maximal effect; series mostly up to about 57 µM; % is set by controls: 0 for no effect and ±100 for the full control effect; nearly all actives have a fitted effect of over 65% in size
* = called active by the depositor; ! = not confirmed by another sample; [ ] = dose if it differs, or a comment. Shown are actives, neighbours in structure and some others; about 12% of the full set was active somewhere. Unless noted, calls come from the whole dose curve; as a rule, active = well fitted curve in the direction sought with a large enough effect; inconclusive = small, poorly fitted or top-dose-only effect, or another doubt; inactive = no such curve, though single readings can be large; an effect the other way counts as inactive or inconclusive.

COc1ccc2sc(-c3ccccc3OC)c(-c3ccc(OCCN(C)C)cc3)c2c1 was read as PI5P4Ka inh 38, HP1b binding inh -35%, JMJD2A Tudor 50µM* and PLK1 PBD block -10%.
Screening Cc1ccc(NC(=O)COC(=O)CCc2nc3ccccc3c(=O)[nH]2)cc1Cl returned PI5P4Ka inh -3, BAZ2B block -12%, HP1b binding inh 30%, JMJD2A Tudor 13%, G9a block 35µM* and PLK1 PBD block -8%.
`CCCOc1ccc(-c2nc3ccc(Br)cc3c(=O)o2)cc1` gave BAZ2B block 4%, HP1b binding inh 28%, JMJD2A Tudor -11% and G9a block 20%[59 µM].
CC1(C)CC(=O)C2=C(C1)N(c1ccccc1C#N)C(N)=C(C#N)C2c1cccs1 (configuration not stated) was read as PI5P4Ka inh -7, BAZ2B block 56µM*, HP1b binding inh -5%, JMJD2A Tudor inconclusive, G9a block 40µM* and PLK1 PBD block -5%.
Screening O=C(O)C1=NN(c2ccccc2)C(=O)C1 returned PI5P4Ka inh -5, BAZ2B block inconclusive, HP1b binding inh inconclusive, JMJD2A Tudor 56µM*, G9a block 50µM* and PLK1 PBD block -2%.
CCOc1ccc(NC(=O)CCCN2C(=O)C(c3ccccc3)Oc3cccnc32)cc1 (configuration not stated) was read as PI5P4Ka inh -1, BAZ2B block -2%, HP1b binding inh 36%, JMJD2A Tudor -27%, G9a block 17%[59 µM] and PLK1 PBD block -11%.
COCC(C)NCC(=O)NC(C)CCc1ccccc1 (configuration not stated) was read as PI5P4Ka inh -10, BAZ2B block 56µM*, HP1b binding inh -32%, JMJD2A Tudor 1µM*, G9a block 8.9µM* and PLK1 PBD block -14%.
Screening CCn1c(-c2cc(-c3cccc(OC)c3)nc3ccccc23)n[nH]c1=S returned BAZ2B block inconclusive, HP1b binding inh -2%, JMJD2A Tudor -36%, G9a block 1.1µM* and PLK1 PBD block -8%.
For COc1ccc(/C=C/C(=O)c2ccc(O)cc2)cc1 the results were PI5P4Ka inh -3, BAZ2B block inconclusive, HP1b binding inh -4%, JMJD2A Tudor inconclusive, G9a block 21%[59 µM] and PLK1 PBD block 4%.
Screening COc1ccc(NC(=O)CN2CCN(CC(=O)Nc3ccccc3OC)CC2)c(OC)c1 returned PI5P4Ka inh 3, BAZ2B block 0%, HP1b binding inh 37%, JMJD2A Tudor -6%, G9a block inconclusive and PLK1 PBD block -2%.
COC(=O)c1ccc(COc2cc(C)ccc2C)o1 was read as PI5P4Ka inh -2, BAZ2B block 74%, HP1b binding inh 102%, JMJD2A Tudor 42%, G9a block 172% and PLK1 PBD block -20%.
Screening CC1(C)CC(=O)C(C2C3=C(CC(C)(C)CC3=O)Oc3ccccc32)=C(O)C1 (configuration not stated) returned PI5P4Ka inh -1, BAZ2B block 16%, HP1b binding inh 52%, JMJD2A Tudor -7%, G9a block 71µM* and PLK1 PBD block -4%.
For CCC(CO)NCC#Cc1ccccc1 (configuration not stated) the results were PI5P4Ka inh -7, BAZ2B block -34%, HP1b binding inh 24%, JMJD2A Tudor -17%, G9a block 56µM* and PLK1 PBD block -7%.
`COc1ccc(CN2C(=O)C(NC(=O)c3ccc(C)cc3)(C(F)(F)F)N=C2c2ccccc2)cc1` (configuration not stated) gave BAZ2B block -29%, HP1b binding inh 8%, JMJD2A Tudor -29% and G9a block 5%[59 µM].
COc1ccccc1S(=O)Cc1ccc(C(=O)NCc2ccccc2Cl)o1 (configuration not stated) was read as PI5P4Ka inh -5, BAZ2B block 8%, HP1b binding inh -10%, JMJD2A Tudor 35µM*, G9a block 3.5µM* and PLK1 PBD block 27µM*.
`CS(=O)(=O)Nc1cccc(C2=NN(C(=O)c3ccccc3)C(c3cccs3)C2)c1` (configuration not stated) gave PI5P4Ka inh 4, BAZ2B block 7%, HP1b binding inh 11%, JMJD2A Tudor -12%, G9a block -48% and PLK1 PBD block 2%.
Screening O=C(OCC(=O)N1CCC(Cc2ccccc2)CC1)c1ccc(CO)cc1 returned PI5P4Ka inh 0, BAZ2B block 8%, HP1b binding inh 24%, JMJD2A Tudor -8%, G9a block 12%[12.7 µM] and PLK1 PBD block -7%.
Screening COc1ccc(C(=O)OCC(=O)N2CCc3ccccc3C2)cc1OC returned PI5P4Ka inh 2, HP1b binding inh 24%, JMJD2A Tudor 0% and PLK1 PBD block 2%.
CSc1nc(-c2ccco2)cc(-c2ccccc2)c1C#N was read as PI5P4Ka inh 6, BAZ2B block 24%, HP1b binding inh 161%, JMJD2A Tudor -10%[11.4 µM], G9a block 50µM* and PLK1 PBD block -14%.
`N#C/C(=C/c1ccc(-c2ccc([N+](=O)[O-])cc2)o1)C(=O)Nc1nc(-c2cccs2)cs1` gave PI5P4Ka inh -66*, HP1b binding inh 7%, JMJD2A Tudor -17% and PLK1 PBD block inconclusive.
CC(C)CNC(=O)C1Nc2ccc(C(F)(F)F)cc2C2C=CCC12 (configuration not stated) was read as PI5P4Ka inh -16, HP1b binding inh 14%, JMJD2A Tudor -22% and PLK1 PBD block -7%.
`COc1ccc(N2CCN(C(=O)c3cnc(SC)nc3C)CC2)cc1` gave BAZ2B block -15%, HP1b binding inh 6%, JMJD2A Tudor -15% and G9a block -45%[59 µM].
For CC1OC(CC(=O)O)CC2=C1C(=O)c1c(O)cccc1C2=O (configuration not stated) the results were PI5P4Ka inh -23, HP1b binding inh inconclusive, JMJD2A Tudor 56µM* and PLK1 PBD block 2.4µM*.
`COc1ccc2c(c1)NC(c1ccc(N(C)C)cc1)c1cccn1-2` (configuration not stated) gave PI5P4Ka inh 9, BAZ2B block -3%, HP1b binding inh 102%, JMJD2A Tudor 21%, G9a block 79µM* and PLK1 PBD block 0%.
Screening O=C(COC(=O)C1=COCCO1)Nc1cc(C(F)(F)F)ccc1Cl returned PI5P4Ka inh -1, HP1b binding inh 18%, JMJD2A Tudor -14% and PLK1 PBD block -6%.
Screening O=C(CSCc1ccc(F)cc1)N1CCc2c([nH]c3ccccc23)C1c1ccc(Cl)cc1 (configuration not stated) returned BAZ2B block -22%, HP1b binding inh 7%[57 µM], JMJD2A Tudor -32% and G9a block -29%[59 µM].
Screening C=CCN(CC=C)c1nc2ccccc2nc1C(C#N)C(=O)OCCOC (configuration not stated) returned PI5P4Ka inh 10, BAZ2B block -31%, HP1b binding inh 36%, JMJD2A Tudor -20%, G9a block 50µM* and PLK1 PBD block 0%.
